# Source: the supplement of paper PMC4022240
# ± gives the standard deviation.
# How the values were obtained:
# Experiment in all cases: peptide microarray binding signal (635 nm), min-max normalized on array (fraction of array maximum); higher = stronger binding
# Conditions in all cases: peptide region: H3 1-13
# [1] = molecular target: T1, HaloTag-ATRX ADD domain (163-292)
# T1 chain: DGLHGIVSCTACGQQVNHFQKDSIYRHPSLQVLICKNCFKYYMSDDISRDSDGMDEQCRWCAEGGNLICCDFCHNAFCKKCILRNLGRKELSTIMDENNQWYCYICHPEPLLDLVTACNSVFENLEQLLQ
# Description: (§1)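 Histone 13-mer peptides were synthesized as cellulose conjugates with a C-terminal 20-atom PEG linker and printed in triplicate on nitrocellulose. The sequence given is the unmodified backbone; PTMs (Kme1/2/3, Kac, Sph/Tph, Rme/Rme2a/Rme2s, Rcit) are listed in the label and the 'peptide modifications' condition. Slides were probed at 4 °C for 1 h with biotin-labelled (HQ)5-HaloTag reader fusions (ATRX-ADD, ING2-PHD) then streptavidin-Alexa647, or with rabbit histone antibodies then anti-rabbit Alexa647. The mean 635 nm signal of the triplicate spots was scaled 0-1 between the lowest and highest values on each array.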
# [2] = molecular target: HaloTag-ING2 PHD (mouse Ing2 200-280)
# Description: as §1
# [3] = molecular target: anti-H3K4me3 antibody ab8580
# Description: as §1
# [4] = molecular target: anti-H3K9me3 antibody ab8898
# Description: as §1
# [5] = peptide modifications: H3R8me2a H3K9ac, binder concentration: 1:2,000 dilution
# [6] = peptide modifications: H3R8me2a H3K9ac, binder concentration: 1:10,000 dilution
# [7] = peptide modifications: H3R8me2s H3K9me1, binder concentration: 1:2,000 dilution
# [8] = peptide modifications: H3R8me2s H3K9me1, binder concentration: 1:10,000 dilution
# [9] = peptide modifications: H3R8cit, binder concentration: 1:2,000 dilution
# [10] = peptide modifications: H3R8cit, binder concentration: 1:10,000 dilution
# [11] = peptide modifications: H3R8me1 H3K9me3, binder concentration: 1:2,000 dilution
# [12] = peptide modifications: H3R8me1 H3K9me3, binder concentration: 1:10,000 dilution
# [13] = peptide modifications: H3R8me2s, binder concentration: 1:2,000 dilution
# [14] = peptide modifications: H3R8me2s, binder concentration: 1:10,000 dilution
# [15] = peptide modifications: H3S10ph, binder concentration: 1:2,000 dilution
# [16] = peptide modifications: H3S10ph, binder concentration: 1:10,000 dilution
# [17] = peptide modifications: H3R8me2a, binder concentration: 1:2,000 dilution
# [18] = peptide modifications: H3R8me2a, binder concentration: 1:10,000 dilution
# [19] = peptide modifications: H3R8me2s H3K9me2, binder concentration: 1:2,000 dilution
# [20] = peptide modifications: H3R8me2s H3K9me2, binder concentration: 1:10,000 dilution
# [21] = peptide modifications: H3R8me2a H3K9me2, binder concentration: 1:2,000 dilution
# [22] = peptide modifications: H3R8me2a H3K9me2, binder concentration: 1:10,000 dilution
# [23] = peptide modifications: H3R8me2a H3K9me3, binder concentration: 1:2,000 dilution
# [24] = peptide modifications: H3R8me2a H3K9me3, binder concentration: 1:10,000 dilution
binder,measurement,setting,value
ARTKQTARKSTGG [H3 1-13 A R T K Q T A Rme2a Kac S T G G],peptide microarray binding signal,"[1]; peptide modifications: H3R8me2a H3K9ac, binder concentration: 50 nM",0.0172 ± 0.00041
same,peptide microarray binding signal,"[1]; peptide modifications: H3R8me2a H3K9ac, binder concentration: 500 nM",0.0506 ± 0.0025
same,peptide microarray binding signal,"[2]; peptide modifications: H3R8me2a H3K9ac, binder concentration: 10 nM",0.0458 ± 0.0028
same,peptide microarray binding signal,"[2]; peptide modifications: H3R8me2a H3K9ac, binder concentration: 100 nM",0.0544 ± 0.012
same,peptide microarray binding signal,[3]; [5],0.00338 ± 0.00042
same,peptide microarray binding signal,[3]; [6],0.00285 ± 0.00048
same,peptide microarray binding signal,[4]; [5],0.00364 ± 0.00047
same,peptide microarray binding signal,[4]; [6],0.00179 ± 4.5e-05
ARTKQTARKSTGG [H3 1-13 A R T K Q T A Rme2s Kme S T G G],peptide microarray binding signal,"[1]; peptide modifications: H3R8me2s H3K9me1, binder concentration: 50 nM",0.0145 ± 0.00064
same,peptide microarray binding signal,"[1]; peptide modifications: H3R8me2s H3K9me1, binder concentration: 500 nM",0.0339 ± 0.0019
same,peptide microarray binding signal,"[2]; peptide modifications: H3R8me2s H3K9me1, binder concentration: 10 nM",0.0365 ± 0.0046
same,peptide microarray binding signal,"[2]; peptide modifications: H3R8me2s H3K9me1, binder concentration: 100 nM",0.0547 ± 0.007
same,peptide microarray binding signal,[3]; [7],0.0103 ± 0.0015
same,peptide microarray binding signal,[3]; [8],0.0069 ± 0.0003
same,peptide microarray binding signal,[4]; [7],0.00578 ± 0.0013
same,peptide microarray binding signal,[4]; [8],0.00588 ± 0.00043
ARTKQTARKSTGG [H3 1-13 A R T K Q T A Rcit K S T G G],peptide microarray binding signal,"[1]; peptide modifications: H3R8cit, binder concentration: 50 nM",0.00727 ± 0.00022
same,peptide microarray binding signal,"[1]; peptide modifications: H3R8cit, binder concentration: 500 nM",0.0196 ± 0.0019
same,peptide microarray binding signal,"[2]; peptide modifications: H3R8cit, binder concentration: 10 nM",0.0125 ± 0.004
same,peptide microarray binding signal,"[2]; peptide modifications: H3R8cit, binder concentration: 100 nM",0.0291 ± 0.013
same,peptide microarray binding signal,[3]; [9],0.000359 ± 9.7e-06
same,peptide microarray binding signal,[3]; [10],0.000456 ± 9.9e-06
same,peptide microarray binding signal,[4]; [9],0.000785 ± 7.6e-05
same,peptide microarray binding signal,[4]; [10],0.000404 ± 4.4e-06
ARTKQTARKSTGG [H3 1-13 A R T K Q T A Rme Kme3 S T G G],peptide microarray binding signal,"[1]; peptide modifications: H3R8me1 H3K9me3, binder concentration: 50 nM",0.398 ± 0.0051
same,peptide microarray binding signal,"[1]; peptide modifications: H3R8me1 H3K9me3, binder concentration: 500 nM",0.396 ± 0.0076
same,peptide microarray binding signal,"[2]; peptide modifications: H3R8me1 H3K9me3, binder concentration: 10 nM",0.0338 ± 0.011
same,peptide microarray binding signal,"[2]; peptide modifications: H3R8me1 H3K9me3, binder concentration: 100 nM",0.0759 ± 0.034
same,peptide microarray binding signal,[3]; [11],0.0426 ± 0.012
same,peptide microarray binding signal,[3]; [12],0.0253 ± 0.013
same,peptide microarray binding signal,[4]; [11],0.258 ± 0.015
same,peptide microarray binding signal,[4]; [12],0.171 ± 0.017
ARTKQTARKSTGG [H3 1-13 A R T K Q T A Rme2s K S T G G],peptide microarray binding signal,"[1]; peptide modifications: H3R8me2s, binder concentration: 50 nM",0.007899 ± 6.4e-05
same,peptide microarray binding signal,"[1]; peptide modifications: H3R8me2s, binder concentration: 500 nM",0.0258 ± 0.00046
same,peptide microarray binding signal,"[2]; peptide modifications: H3R8me2s, binder concentration: 10 nM",0.0129 ± 0.00049
same,peptide microarray binding signal,"[2]; peptide modifications: H3R8me2s, binder concentration: 100 nM",0.0364 ± 0.027
same,peptide microarray binding signal,[3]; [13],0.00759 ± 0.0043
same,peptide microarray binding signal,[3]; [14],0.00302 ± 0.00087
same,peptide microarray binding signal,[4]; [13],0.0037 ± 0.00057
same,peptide microarray binding signal,[4]; [14],0.00254 ± 0.00038
ARTKQTARKSTGG [H3 1-13 A R T K Q T A R K Sph T G G],peptide microarray binding signal,"[1]; peptide modifications: H3S10ph, binder concentration: 50 nM",0.00508 ± 8.1e-05
same,peptide microarray binding signal,"[1]; peptide modifications: H3S10ph, binder concentration: 500 nM",0.013 ± 0.00036
same,peptide microarray binding signal,"[2]; peptide modifications: H3S10ph, binder concentration: 10 nM",0.00233 ± 2.7e-05
same,peptide microarray binding signal,"[2]; peptide modifications: H3S10ph, binder concentration: 100 nM",0.0243 ± 0.00098
same,peptide microarray binding signal,[3]; [15],0.000321 ± 3.3e-06
same,peptide microarray binding signal,[3]; [16],0.000514 ± 5.5e-06
same,peptide microarray binding signal,[4]; [15],0.000362 ± 1.3e-05
same,peptide microarray binding signal,[4]; [16],0.000288
ARTKQTARKSTGG [H3 1-13 A R T K Q T A Rme2a K S T G G],peptide microarray binding signal,"[1]; peptide modifications: H3R8me2a, binder concentration: 50 nM",0.00959 ± 0.00045
same,peptide microarray binding signal,"[1]; peptide modifications: H3R8me2a, binder concentration: 500 nM",0.0248 ± 0.0019
same,peptide microarray binding signal,"[2]; peptide modifications: H3R8me2a, binder concentration: 10 nM",0.00812 ± 0.00091
same,peptide microarray binding signal,"[2]; peptide modifications: H3R8me2a, binder concentration: 100 nM",0.0181 ± 0.0056
same,peptide microarray binding signal,[3]; [17],0.00191 ± 0.00018
same,peptide microarray binding signal,[3]; [18],0.000799 ± 2.2e-05
same,peptide microarray binding signal,[4]; [17],0.000951 ± 7e-05
same,peptide microarray binding signal,[4]; [18],0.000634 ± 1.2e-05
ARTKQTARKSTGG [H3 1-13 A R T K Q T A Rme2s Kme2 S T G G],peptide microarray binding signal,"[1]; peptide modifications: H3R8me2s H3K9me2, binder concentration: 50 nM",0.0108 ± 0.00034
same,peptide microarray binding signal,"[1]; peptide modifications: H3R8me2s H3K9me2, binder concentration: 500 nM",0.0202 ± 0.00096
same,peptide microarray binding signal,"[2]; peptide modifications: H3R8me2s H3K9me2, binder concentration: 10 nM",0.0292 ± 0.0027
same,peptide microarray binding signal,"[2]; peptide modifications: H3R8me2s H3K9me2, binder concentration: 100 nM",0.049 ± 0.0084
same,peptide microarray binding signal,[3]; [19],0.00447 ± 0.00012
same,peptide microarray binding signal,[3]; [20],0.00451 ± 0.00027
same,peptide microarray binding signal,[4]; [19],0.00805 ± 0.0035
same,peptide microarray binding signal,[4]; [20],0.0049 ± 0.00019
ARTKQTARKSTGG [H3 1-13 A R T K Q T A Rme2a Kme2 S T G G],peptide microarray binding signal,"[1]; peptide modifications: H3R8me2a H3K9me2, binder concentration: 50 nM",0.0425 ± 0.0031
same,peptide microarray binding signal,"[1]; peptide modifications: H3R8me2a H3K9me2, binder concentration: 500 nM",0.0913 ± 0.0063
same,peptide microarray binding signal,"[2]; peptide modifications: H3R8me2a H3K9me2, binder concentration: 10 nM",0.044 ± 0.0014
same,peptide microarray binding signal,"[2]; peptide modifications: H3R8me2a H3K9me2, binder concentration: 100 nM",0.06 ± 0.0041
same,peptide microarray binding signal,[3]; [21],0.00357 ± 0.00013
same,peptide microarray binding signal,[3]; [22],0.00314 ± 4.6e-05
same,peptide microarray binding signal,[4]; [21],0.00355 ± 0.00032
same,peptide microarray binding signal,[4]; [22],0.00334 ± 0.00031
ARTKQTARKSTGG [H3 1-13 A R T K Q T A Rme2a Kme3 S T G G],peptide microarray binding signal,"[1]; peptide modifications: H3R8me2a H3K9me3, binder concentration: 50 nM",0.955 ± 0.067
same,peptide microarray binding signal,"[1]; peptide modifications: H3R8me2a H3K9me3, binder concentration: 500 nM",0.905 ± 0.038
same,peptide microarray binding signal,"[2]; peptide modifications: H3R8me2a H3K9me3, binder concentration: 10 nM",0.126 ± 0.042
same,peptide microarray binding signal,"[2]; peptide modifications: H3R8me2a H3K9me3, binder concentration: 100 nM",0.201 ± 0.059
same,peptide microarray binding signal,[3]; [23],0.0701 ± 0.02
same,peptide microarray binding signal,[3]; [24],0.0416 ± 0.019
same,peptide microarray binding signal,[4]; [23],0.458 ± 0.13
same,peptide microarray binding signal,[4]; [24],0.309 ± 0.082
